Screening results: PubChem BioAssay, National Center for Advancing Translational Sciences (NCATS)
SW480 rerep – inducers of DNA re-replication in SW480 colon cancer cells. SW480 DNA re-replication, Hoechst DNA content imaging, 48 h. Potency, µM (titrated, usually from 46.1 µM), most hits filed as activators. 340,000 compounds, 1.8% hits; also: nearly all actives have a fitted effect of over 55% in size
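250 cells/well; 23 nL cpd via pin tool; 48 hr, 37 C, 5% CO2; Hoechst 40 min; imager read of total nuclear intensity, ex 405/em 500-530 nm.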
S2 tox – reduces viability in counter-screen for ATXN expression inhibitors | S2 cells (HEK-293 line with an ATXN2-luciferase reporter) viability, CellTiter-Fluor protease fluorescence, 24 h | Potency, µM (series often up to 56.7 µM), hits mostly cytotoxic | 400,000 compounds, 0.49% hits; also: nearly all actives have a fitted effect of over 40% in size
MCF10A rerep – DNA re-replication induction in MCF 10a cells | MCF 10A DNA re-replication, Hoechst nuclear intensity, 48 h | Potency, µM (series often up to 46.1 µM), actives largely listed as activators | 350,000 compounds, 2.9% hits; also: nearly all actives have a fitted effect of over 50% in size
IL1B secr inh – blocks inflammasome-driven IL-1 beta release; THP-1 LPS/ATP IL-1B secretion, AlphaLISA, 16 h; stronger effect = lower value; activity change, % at 57.5 µM; 360,000 compounds, 4.7% hits; AID 743279; in the data active = activity change below about -50%; inconclusive = mostly about -30% to -49%
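Secreted IL-1B measured by AlphaLISA bead assay after 16 h compound exposure of THP-1 cells; compounds (final up to 57.5 uM) added 1 h before LPS (250 ng/mL) and ATP (1.25 mM) stimulation; lower signal means less secretion.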
ATXN2 expr inh – ATXN2 expression inhibition; HEK-293 ATXN2-luciferase reporter, luminescence, 24 h; Potency, µM (doses to about 57 µM), actives largely listed as inhibitors; 360,000 compounds, 0.72% hits; AID 1745845; also: nearly all actives have a fitted effect of over 55% in size
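ATXN2-luciferase reporter cells (luciferase flanked by upstream and downstream ATXN2 gene portions) were treated 24 h at 37 °C with compounds at up to 57 uM. SteadyGlo luminescence gave expression; GF-AFC fluorescence gave viability.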
PINK1 expr mod – modulators of PINK1 expression; 410,000 compounds, 0.2% hits; PINK1 immunofluorescence, high-content cytometry, 24 h; Potency, µM (doses to about 76.6 µM), most hits filed as activators; active = well fitted activation curve with a large enough effect; inconclusive = small, poorly fitted or top-dose-only effect; cell line not stated here; also: nearly all actives have a fitted effect of over 65% in size
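PINK1 protein level read as immunofluorescence by microplate cytometer in a fixed, stained stable cell line after 24 h exposure to five compound concentrations, with CCCP as control.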
Each line names hits and unclear results; the compound was inactive in the other large screens. Compounds with a hit are over-represented: about 7.1% of the library has one in this group of screens. Unless noted, calls follow the shape of the dose curve; as a rule, active = well fitted curve in the direction sought with a large enough effect; inconclusive = small, poorly fitted or top-dose-only effect, or another doubt; inactive = no such curve, though single readings can be large; an effect the other way counts as inactive or inconclusive.

COc1ccc(C(=O)NCC(c2ccco2)S(=O)(=O)c2cccs2)cc1 (configuration not stated)	none (no result: SW480 rerep, S2 tox, MCF10A rerep, IL1B secr inh, ATXN2 expr inh)
Cc1noc(C)c1COc1ccc(C(=O)NNC(=O)c2ccccc2F)cc1	SW480 rerep 12µM
Cc1cc(=O)oc2cc(OC(C)C(=O)NC3(C#N)CCCCC3)ccc12 (configuration not stated)	none
O=C(Nc1cccnc1)c1sc(Nc2ccccc2)nc1-c1ccccc1	MCF10A rerep 16µM, PINK1 expr mod inconclusive
O=C(c1ccc(Cl)cc1)C(CN1CCCCC1)c1ccccc1 (configuration not stated)	SW480 rerep inconclusive, MCF10A rerep inconclusive, IL1B secr inh -103.3, ATXN2 expr inh inconclusive (no result: S2 tox)
O=C(NC(=S)Nc1ccc(S(=O)(=O)NC2CCCCC2)cc1)c1cccs1	S2 tox inconclusive, IL1B secr inh -65.4, PINK1 expr mod inconclusive
Cc1nc(-c2cccc(NC(=O)c3ccco3)c2)cs1	none
O=C(Nc1cccc(NC(=O)c2ccccc2Cl)c1)c1ccc([N+](=O)[O-])o1	SW480 rerep inconclusive, S2 tox inconclusive, MCF10A rerep 3.7µM, IL1B secr inh -106, ATXN2 expr inh inconclusive
CN(C)/N=C/C=C1\CCC/C(=C/c2cccs2)C1=O	SW480 rerep inconclusive, MCF10A rerep 23µM, IL1B secr inh inconclusive (no result: ATXN2 expr inh)
O=C(C=Cc1ccccn1)c1ccccc1	SW480 rerep inconclusive, MCF10A rerep 3.3µM, IL1B secr inh -98, ATXN2 expr inh inconclusive (no result: S2 tox)
COc1ccc(C2=CC(=O)C[C@H](COCc3ccccc3)N(C(=O)OC(C)(C)C)O2)cc1	MCF10A rerep 23µM, IL1B secr inh inconclusive
O=C(O)CSc1nc(-c2ccc(Cl)cc2)nc2c1oc1ccccc12	S2 tox inconclusive, MCF10A rerep 23µM
Oc1ccccc1OCc1nc2ccccc2s1	none
COc1ccc(N2CCN(C(=O)CSc3nnc4n3C(C)(C)Cc3ccccc3-4)CC2)cc1	none
COc1cccc(-c2ccc3c(N)c(C(=O)NCc4ccc(Cl)cc4)sc3n2)c1	none (no result: SW480 rerep, S2 tox, MCF10A rerep, IL1B secr inh)
COc1ccc(C)cc1NC(=O)C(=O)NCCc1csc2nc(-c3ccccc3F)nn12	none (no result: SW480 rerep, MCF10A rerep, IL1B secr inh)
COc1ccc(C(=O)N(C)CC2CCN(CCc3cccc(C(F)(F)F)c3)CC2)cc1C	SW480 rerep inconclusive, S2 tox inconclusive, MCF10A rerep inconclusive, IL1B secr inh -60.6
Cc1ccc(S(=O)(=O)Nc2ccc3c(c2)nc(CCN2CCOCC2)n3C)cc1	IL1B secr inh inconclusive
Cc1cc(Cl)ccc1OCC(=O)N1CCC(c2nc3ccccc3o2)CC1	none (no result: SW480 rerep, S2 tox, MCF10A rerep, IL1B secr inh, ATXN2 expr inh)
Cc1c(Cl)cccc1NC(=O)Nc1cc(C(C)(C)C)on1	S2 tox inconclusive (no result: ATXN2 expr inh)
O=C(NCCN1CCOCC1)c1cnn(-c2nccc(-c3cc4ccccc4o3)n2)c1C1CC1	S2 tox inconclusive (no result: SW480 rerep, MCF10A rerep, IL1B secr inh, ATXN2 expr inh)
Cc1cc(Br)cn2c(Cc3cccc(F)c3)c(-c3ccc(C#N)cc3)nc12	S2 tox inconclusive (no result: SW480 rerep, MCF10A rerep)
C/C(=N\NC(=S)NCc1ccccc1)c1ccc(Cl)s1	none
O=C(NNC(=O)c1ccccc1OCc1ccccc1)c1ccccc1O	SW480 rerep inconclusive, ATXN2 expr inh inconclusive
CCOC(=O)c1ccc(NC(=O)Cn2c(=O)cc(C)c3c(C)nn(-c4ccc(CC)cc4)c32)cc1	none (no result: SW480 rerep, MCF10A rerep, IL1B secr inh)
O=C(c1cc(COc2c(F)cccc2F)on1)N1CCC(c2ccncc2)CC1	S2 tox inconclusive, MCF10A rerep inconclusive, IL1B secr inh inconclusive
Cc1ccccc1C(=O)Nc1cccc(C(=O)OCc2cc(=O)n3c(C)csc3n2)c1	none (no result: SW480 rerep, S2 tox, MCF10A rerep, IL1B secr inh, ATXN2 expr inh)
CC(C)C[C@H](NC(=O)c1[nH]cnc1C(=O)N[C@H](C)c1ccccc1)C(=O)OC(C)(C)C	SW480 rerep inconclusive, MCF10A rerep inconclusive, IL1B secr inh -55, ATXN2 expr inh inconclusive (no result: S2 tox)
COc1cnn(-c2ccccc2)c(=O)c1N(C)C	PINK1 expr mod 13µM
O=C(Oc1ccc(Cl)c2cccnc12)C12CC3CC(CC(C3)C1)C2	MCF10A rerep 18.4µM, PINK1 expr mod inconclusive
CCOC(=O)c1c(-c2ccc(OC)cc2)csc1NC(=O)CSc1ncnc2sccc12	MCF10A rerep 16µM (no result: ATXN2 expr inh)
O=C(O)/C=C\C(=O)Nc1ccccc1C#Cc1ccc(Br)cc1	SW480 rerep inconclusive, MCF10A rerep 18µM, IL1B secr inh -98
CC(=O)Nc1ccc2nc(C3CC3)n(Cc3ccc(Cl)cc3)c(=O)c2c1	MCF10A rerep inconclusive
CCC(c1nc2ccccc2[nH]1)n1c(=O)c(-c2ccccc2)nc2ccccc21 (configuration not stated)	none (no result: SW480 rerep, S2 tox, MCF10A rerep, ATXN2 expr inh, PINK1 expr mod)
O=C(COC(=O)c1ccc(F)c([N+](=O)[O-])c1)NC(=O)NCc1ccccc1	SW480 rerep inconclusive, S2 tox inconclusive, MCF10A rerep 21µM, IL1B secr inh -99, ATXN2 expr inh inconclusive
CCc1cc(C(=O)Nc2cc(S(=O)(=O)N3CCCCC3)ccc2N2CCN(C)CC2)sc1C	S2 tox inconclusive, IL1B secr inh -70 (no result: SW480 rerep, MCF10A rerep, ATXN2 expr inh)
N#CCC(=O)N/N=C/c1ccc(Cl)cc1	SW480 rerep inconclusive
CN1CCN(c2ccc(NC(=O)c3cc4ccccc4o3)cc2)CC1	none (no result: ATXN2 expr inh)
c1ccc(-c2ccccc2OCCCCN2CCCCCC2)cc1	SW480 rerep inconclusive, S2 tox inconclusive, PINK1 expr mod inconclusive (no result: ATXN2 expr inh)
CC(=O)O[C@@H]1C[C@H]2C(C)(C)C(=O)C=C[C@]2(C)[C@H]2CC[C@@]3(C)[C@H](c4ccoc4)OC(=O)[C@H]4O[C@]43[C@@]21C	SW480 rerep 4.1µM, MCF10A rerep inconclusive, ATXN2 expr inh inconclusive (no result: S2 tox)
COc1ccccc1CNC(=O)CCn1nc(C)c2c(C)n(-c3ccccc3)nc2c1=O	none (no result: SW480 rerep, MCF10A rerep, IL1B secr inh)
CC(C)CCN1C(=O)c2ccccc2CC1(C)C(=O)NC1CCC(C)CC1 (configuration not stated)	none (no result: SW480 rerep, S2 tox, MCF10A rerep, IL1B secr inh, ATXN2 expr inh)
